CYP2C19 act: activators of human cytochrome P450 2C19; P33261; recombinant CYP2C19, luciferin-H EGE luminescence; hits give high values; 0 = fully inhibited enzyme, 1 = untreated enzyme; activation factor at 5 µM; 96,000 tested, under 10 active; AID 1025;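 active = activation factor of at least 2 at 5 µM in the primary screen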;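 also: 0 = wells with 2.5 mM tranylcypromine and 1 = vehicle-only wells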
Target sequence (P33261 whole entry, looked up): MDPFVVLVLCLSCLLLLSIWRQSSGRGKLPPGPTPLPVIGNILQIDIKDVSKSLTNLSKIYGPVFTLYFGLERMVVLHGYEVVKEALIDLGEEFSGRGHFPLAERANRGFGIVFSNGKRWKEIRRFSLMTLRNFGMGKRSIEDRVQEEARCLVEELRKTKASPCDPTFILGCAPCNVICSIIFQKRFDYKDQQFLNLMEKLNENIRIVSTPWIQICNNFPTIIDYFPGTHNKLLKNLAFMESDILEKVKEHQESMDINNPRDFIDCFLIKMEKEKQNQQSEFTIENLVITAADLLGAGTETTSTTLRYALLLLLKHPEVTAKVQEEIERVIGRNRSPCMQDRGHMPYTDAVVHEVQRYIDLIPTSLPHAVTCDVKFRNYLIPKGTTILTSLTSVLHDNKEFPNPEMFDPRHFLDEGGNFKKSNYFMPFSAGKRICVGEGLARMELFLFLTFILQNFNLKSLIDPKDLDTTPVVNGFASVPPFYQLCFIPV
CYP2C9 act: increases human cytochrome P450 2C9 activity; P11712; recombinant CYP2C9, luciferin-H conversion, luminescence; hits give high values; factor 1 = untreated enzyme, 0 = blocked; activation factor at 5 µM; 96,000 compounds, 1.4% hits;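 active = activation factor of 2 or more for CYP2C9 at a 5 µM dose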;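 also: 0 = sulfaphenazole-blocked wells and 1 = vehicle-only wells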
CYP2C19 inh: inhibitors of human CYP2C19 | P33261 | CYP2C19 Supersomes, luciferin-H EGE luminescence, 30 min | inhibition, % at 5 µM | 96,000 compounds, 21% hits | AID 778;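 active = CYP2C19 inhibition above a set limit at 5 µM in the primary screen, cut at about 50% in these data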;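 also: plate controls were negative control wells for no effect and 2.5 mM tranylcypromine positive control for full effect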
PostGolgi yeast: growth inhibition of a yeast mutant, post-Golgi transport screen | post-Golgi transport phenotypic cell assay | inhibition, % at 10 µM | 98,000 compounds, 0.9% hits;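 also: yeast cells grown in 1536-well plates; yeast grown about 18 h at 30C before absorbance read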
CYP2C9 inhib: blocks human cytochrome P450 2C9; P11712; CYP2C9 Supersomes, luciferin-H conversion, luminescence; inhibition, % at 5 µM; 96,000 compounds, 20% hits;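 active = blocking of liver enzyme CYP2C9 beyond about 50% at 5 µM, limit read from the data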
PostGolgi ctrl: yeast control strain growth, post-Golgi counter-screen; efflux-deficient yeast background strain, growth absorbance A615, 16 h; inhibition, % at 10 µM; 98,000 compounds, 5% hits
An asterisk follows results filed as active; . = no result shown. A selection: hits, their analogues and other compounds. The true share with any hit is near 32%. Rule as the data show it, unless noted: active = inhibition above about 30%; inactive = the rest.

SMILES	CYP2C19 act	CYP2C9 act	CYP2C19 inh	PostGolgi yeast	CYP2C9 inhib	PostGolgi ctrl
CCn1c(SCC(=O)O)nnc1-c1ccccc1	0.9	1	7.1	0.3	3.3	-1.8
O=C(NC12CC3CC(CC(C3)C1)C2)c1cc2nc(-c3ccco3)cc(C(F)(F)F)n2n1	0.9	0.8	9.0	0.3	23.5	9.2
CCOC(=O)C1=C(C)N(C)C(C)=C(C(=O)OCC)C1c1cccnc1	0.1	0.2	86.6*	-1.7	83.9*	15.5
CCCn1nnc(NC(=O)c2cccc(Cl)c2)n1	.	.	.	-1.6	.	7.7
CN(C)S(=O)(=O)c1ccc(S(=O)(=O)N2CCCC2)cc1	0.4	1	62.2*	4.2	0.7	2.4
CC1CC(=O)C2=C(C1)Nc1ncnn1C2c1ccccc1 (stereo unspecified)	0.8	0.9	15.5	0.8	11.3	47.9*
NS(=O)(=O)c1ccc(NC(=O)CSc2nnc(COc3ccccc3Cl)n2C2CC2)cc1	1	1	-2.7	5.1	4.1	-4.2
Cc1ccc2cccc(S(=O)(=O)N3CCN(c4cccc(Cl)c4)CC3)c2n1	0.1	0.9	92.0*	1.7	10.6	57.4*
CN1CCN(c2nc3ccccc3nc2C(C#N)C(=O)OC2CCCCC2)CC1 (stereo unspecified)	0.9	0.9	13.0	2.0	8.9	16.9
O=C(NCCc1ccccc1)c1ncn[nH]1	0.9	1.1	6.4	6.6	-7.7	10.5
CCOC(=O)C(C)Sc1ncc(OC)c(Sc2ccc(Cl)cc2)n1 (stereo unspecified)	0.5	0.2	45.2	12.2	82.6*	14.4
CCOc1ccc(NC(=O)CSc2nnc(-c3ccccn3)n2C)cc1	1.1	0.9	-9.5	-2.3	7.8	1.5
N=c1n(CCO)c2ccccc2n1CCOc1ccccc1	1	1.1	4.0	-5.5	-5.1	6.9
COc1ccc(Cn2nnc3c(=O)[nH]c(C4CCCN(C(=O)c5ccccc5)C4)nc32)cc1 (stereo unspecified)	.	.	.	-0.9	.	-0.8
COC(=O)CN(c1ccccc1OC)S(=O)(=O)c1ccccc1	0.5	0.6	49.6	-5.0	38.4	-4.6
CC(OC(=O)c1cc2sccc2n1C)C(=O)NCCc1ccccc1 (stereo unspecified)	0.5	0.2	52.5*	-5.8	82.7*	26.5
CCCCNC(=O)Cn1cnc2sc(C(=O)OCC)c(C)c2c1=O	1	0.9	-3.1	-4.5	6.3	4.2
CCn1c(SCC(=O)NC(=O)NCc2ccco2)nnc1-c1cccs1	0.6	0.8	36.4	0.9	18.2	4.4
O=C(COC(=O)c1ccccc1C(=O)c1ccc(Cl)c([N+](=O)[O-])c1)NC1CCCCCC1	0.6	0.6	38.6	-5.2	38.7	11.6
O=C(/C=C/c1ccc(Cl)cc1)NCCSc1ccccc1	0.7	1	31.9	-2.8	-1.7	-10.6
COC(=O)c1[nH]c2cccc(OC)c2c1NC(=O)CN1CC2(C)CC1CC(C)(C)C2 (stereo unspecified)	1	1	2.3	2.7	-1.0	9.3
COc1ccc(OCCc2nnc(N)s2)cc1	1	1.1	0.1	2.5	-10.1	12.2
O=C(NCc1ccc2c(c1)OCO2)c1ccc(N2C(=O)C3CCCCC3C2=O)cc1 (stereo unspecified)	0.8	0.8	15.3	-1.7	24.0	10.4
Cc1cccc(-n2c(O)c(C=NCCCN3CCOCC3)c3ccccc3c2=O)c1	0.8	0.9	15.9	-10.3	5.4	15.9
O=C(Nc1nc(-c2cc(Cl)sc2Cl)cs1)c1ccccc1	0.7	0.7	25.7	3.4	32.3	10.3
SMILES	CYP2C19 act	CYP2C9 act	CYP2C19 inh	PostGolgi yeast	CYP2C9 inhib	PostGolgi ctrl
CC1(C)NC(=O)N(CC(O)CN(Cc2ccccc2)Cc2ccccc2)C1=O (stereo unspecified)	0.2	0.7	84.7*	-4.3	28.3	10.1
Cc1ccc(NC(=S)NCc2cccs2)cc1	0.4	0.7	57.4*	12.3	28.9	6.4
CC12CN3CC(C)(CN(C1)C3c1ccc(Br)cc1)C2 (stereo unspecified)	1	1	3.2	4.6	0.9	1.4
Cc1onc(-c2ccccc2)c1C(=O)Nc1nnc(-c2ccncc2)s1	0.4	0	61.4*	-1.1	99.4*	22.8
COc1cccc(-c2nnc(SCC(=O)N3CCOCC3)o2)c1	1.1	0.9	-9.3	-0.8	9.8	2.2
O=C(NC1CCS(=O)(=O)C1)c1cnccn1 (stereo unspecified)	1	1	4.9	11.7	-2.5	2.2
Cc1cc2cc(CNC(=O)c3ccc4c(c3)OCO4)ccc2n1C	0.3	1.1	71.8*	0.0	-9.1	2.6
Cc1ccc(N=Cc2c(O)n(-c3ccc4c(c3)OCO4)c(=O)c3ccccc23)cc1	1	0.8	-3.8	30.3*	24.4	5.9
O=[N+]([O-])c1cc(S(=O)(=O)C(F)(F)F)ccc1Sc1nc2ccccc2s1	0.4	0.5	63.0*	40.8*	50.8*	92.3*
Cc1ccc2cc(C)c(N3CCN(c4ccccn4)CC3)nc2c1	0.2	0.3	77.0*	8.1	70.3*	10.9
Cc1nc2ccc(NC(=O)NCCCO)cc2s1	1.2	1.2	-24.6	-2.0	-22.8	6.5
Cc1sc2nc(C3CC3)nc(N3CCN(S(=O)(=O)c4ccc(F)cc4)CC3)c2c1C	0.6	0.4	37.0	-2.2	59.2*	25.0
CC(C(=O)NCc1ccc2c(c1)OCO2)N(c1ccccc1)S(C)(=O)=O (stereo unspecified)	0.6	0.9	38.4	0.0	9.9	8.6
Nc1nnc(SCc2cc3c(cc2Cl)OCO3)s1	0.3	0.5	69.7*	0.8	49.1	6.8
CCn1c(SCc2nc(-c3ccccc3)no2)nnc1-c1cccs1	0.5	0.5	51.1*	4.7	52.3*	14.2
CCC(C)NS(=O)(=O)c1ccc(NC(=O)c2c(-c3ccccc3)noc2C)cc1 (stereo unspecified)	0.1	0.4	86.1*	-2.7	61.6*	-1.2
O=C(Nc1ccc(Cl)cc1)Nc1ccc2c(c1)N1CCN=C1S2	0.6	0.3	41.5	1.7	66.9*	18.4
Cc1ccc(Cn2c(=O)n(Cc3ccco3)c(=O)c3ccccc32)cc1	.	.	.	4.7	.	6.7
S=C(NCc1ccccn1)Nc1ccc(Cl)cc1	0.4	0.7	60.3*	6.2	27.7	-6.1
COc1ccc(NC(=O)c2ccc3c(c2)OCO3)cc1Cl	0.8	1.2	17.3	4.1	-24.6	0.6
COc1ccc(NC(=O)CN(C)S(=O)(=O)c2ccccc2)cc1	0.4	0.5	61.5*	3.8	54.6*	9.2
Cc1ccc2nc3c(cc(C#N)c(=O)n3CC3CCCO3)c(=O)n2c1 (stereo unspecified)	1	0.9	1.7	-1.6	12.8	2.2
CN(c1ncc(C(F)(F)F)cc1Cl)n1cc(C(N)=O)c2ccccc2c1=O	0.4	0.2	57.3*	-4.5	83.4*	-5.0

Screening results from PubChem BioAssay.
